# Measured values published in PubChem BioAssay (Tox21).
# Where “and” joins values, the source holds several entries; their conditions need not be identical. Identical values can stand only once. Calls of active or inactive are those of the source. Calls follow the shape of the full dose curve.
# Experiment: qHTS assay to identify small molecule agonists of the estrogen related receptor (ERR) signaling pathway from Tox21 library (AID 1224849); also: nearly all actives have a fitted effect of over 15% in size
# Conditions: ERR reporter cell line, ONE-Glo luciferase, 18 h; at 42.5 µM (top of the series)
# Source text: National Center for Advancing Translational Sciences [NCATS]
# NIH Chemical Genomics Center [NCGC]
# U.S. Environmental Protection Agency [EPA]
# National Institutes of Environmental Health Sciences [NIEHS]
# National Toxicology Program [NTP]
# Estrogen related receptors (ERRs), the first orphan nuclear receptors discovered, play an important role in the control of cellular energy metabolism. ERRs are required for high-energy production in response to the environmental challenges. ERR-alpha was also identified as an adverse marker for breast cancer progression; ERR-alpha-positive tumors have a poor prognosis. To screen and to identify environmental compounds that perturb the ERR signaling pathways could provide valuable information for potential therapeutic or preventive measures in the treatment of metabolic disease. For identifying ERR agonists, ERR cell line (provided by NTP) has been used to screen Tox21 10K library.
# The ERR cells were dispensed at 2,000 cells/5 ul/well in 1536-well white plates using a Multidrop dispenser. After the assay plates were incubated at a 37 C/5% CO2 incubator for 6 hours, 23 nL of compounds dissolved in DMSO, positive and negative controls or DMSO only was transferred to the assay plate by a pin tool. The plates were incubated at 37 C for 18 hours. 4 ul/well of One-Glo reagent was added into the assay plates using a Flying Reagent Dispenser. After 30-minute incubation at room temperature, the luminescence intensity in the plates was measured using a ViewLux plate reader.
# % is scaled to controls: 0 for no effect and ±100 for the full control effect.
row,SMILES,"activity change, positive = activation"
1,Clc1ccccc1C(c1ccccc1)(c1ccccc1)n1ccnc1,-60.3% (inactive)
2,CC(C)(C)CC(C)(C)c1ccc(OCCOCC[N+](C)(C)Cc2ccccc2)cc1,-58.4% (inactive)

# Same assay, conditions: ERR reporter cell line, ONE-Glo luciferase, 18 h; at 92.4 µM (top of the series)
row,SMILES,"activity change, positive = activation"
1,Clc1ccccc1C(c1ccccc1)(c1ccccc1)n1ccnc1,-72.6% (inactive)
2,CC(C)(C)CC(C)(C)c1ccc(OCCOCC[N+](C)(C)Cc2ccccc2)cc1,-70.8% (inactive)

# Same assay, conditions: ERR reporter cell line, ONE-Glo luciferase, 18 h; at 92.4 µM (top of the series) unless noted
row,SMILES,"activity change, positive = activation"
1,O=c1[nH]sc2cc(Cl)ccc12,-42.9% [at 42.5 µM] (inactive)
2,CCC(C)(C)C1CCCCC1OC(C)=O (stereo not given),-0.855% (inactive)
3,CCCCCCCC/C=C/CCCCCCCC1=NCCN1CCO,-79.9% (inactive)
4,Nc1ccccc1O,-27.3% (inactive)
5,C[C@H](CCC(=O)O)[C@H]1CC[C@H]2[C@@H]3CC[C@@H]4C[C@H](O)CC[C@]4(C)[C@H]3CC[C@]12C,-9.3% (inactive) and -27.2% (inactive)
6,CC1=C(C(=O)OC(C)C)C(c2cccc([N+](=O)[O-])c2)C(C(=O)OC2CN(C(c3ccccc3)c3ccccc3)C2)=C(N)N1 (stereo not given),-68.1% [at 42.5 µM] (inactive)
7,Oc1c(Cl)cc(Cl)c2cccnc12,-66% [at 42.5 µM] (inactive)
8,O=C(NO)C1(NS(=O)(=O)c2ccc(Oc3ccc(F)cc3)cc2)CCOCC1,-35.1% (inactive)
9,CCN(CCC#N)c1ccc(N=Nc2c(Cl)cc([N+](=O)[O-])cc2Cl)cc1,-27% (inactive)
10,CCCCCCCCCCn1cc[n+](CCCCCCCCCC)c1C,-74.4% (inactive)
11,Cc1cccc(CN2CCN(C(c3ccccc3)c3ccc(Cl)cc3)CC2)c1 (stereo not given),-29.2% [at 42.5 µM] (inactive)
12,CCC1=C[C@@H]2CN(C1)Cc1c([nH]c3ccccc13)[C@@](C(=O)OC)(c1cc3c(cc1OC)N(C)[C@H]1[C@@](O)(C(=O)OC)[C@H](OC(C)=O)[C@]4(CC)C=CCN5CC[C@]31[C@@H]54)C2,-48.8% [at 42.5 µM] (inactive)
13,COc1cc(-c2ccc(N=C=O)c(OC)c2)ccc1N=C=O,-0.106% [at 42.5 µM] (inactive)
14,COc1ccc(-c2ccc3cc(C(=O)O)ccc3c2)cc1C12CC3CC(CC(C3)C1)C2,-10.4% [at 42.5 µM] (inactive)
15,CCC1OCC(COc2ccc(Oc3ccccc3)cc2)O1 (stereo not given),-1.58% (active)
16,ON=C1CCCC1,-71.1% (inactive)
17,CCc1cc(Cc2cc(CC)c(N)c(CC)c2)cc(CC)c1N,-60.8% (inactive)
18,Cc1cc(O)c(Cl)c(C)c1Cl,1.15% (inactive)

row,SMILES,"activity change, positive = activation"
1,O=C(Oc1cccc2cccnc12)c1ccccc1,-60.1% [at 42.5 µM] (inactive)
2,Cc1c(C)c2c(c(C)c1OC(=O)CCC(=O)O)CC[C@@](C)(CCC[C@H](C)CCC[C@H](C)CCCC(C)C)O2,-23.6% (inactive)
3,Cc1cccc(N(C)C(=S)Oc2ccc3c(c2)C2CCC3C2)c1 (stereo not given),-2.97% [at 42.5 µM] (inactive)
4,N=C1C=CC(=C(c2ccc(N)cc2)c2ccc(N)cc2)C=C1,-66.1% (inactive)
5,Cc1cc2c(cc1C(F)(F)F)N(C(=O)Nc1ccc(Oc3cccnc3C)nc1)CC2,-42.2% (inactive)
6,N/C(=N\N=C\c1ccc(Cl)cc1)N/N=C/c1ccc(Cl)cc1,-44.1% [at 42.5 µM] (inactive)
7,Cc1cc(O)c(C(C)(C)C)cc1Sc1cc(C(C)(C)C)c(O)cc1C,-80.3% (inactive)
8,O=C(N/N=C/c1ccccc1O)c1ccncc1,-42.8% [at 42.5 µM] (inactive)
9,CCCC1O[C@@H]2C[C@H]3[C@@H]4CCC5=CC(=O)C=C[C@]5(C)[C@H]4[C@@H](O)C[C@]3(C)[C@]2(C(=O)CO)O1 (stereo not given in full),-61.9% (inactive) and -49.1% (inactive)
10,C/C=C(\C)C(=O)OCc1ccccc1,5.16% (inactive)
11,Cc1ccc(O)c2ncccc12,-58.3% [at 42.5 µM] (inactive)
12,CCN(C(=O)N(CC)c1ccccc1)c1ccccc1,-25.8% (inactive)
13,OCCN(CCO)c1nc(N2CCCCC2)c2nc(N(CCO)CCO)nc(N3CCCCC3)c2n1,-56% [at 42.5 µM] (inactive)
14,CCCCCCCCCCCC[N+](C)(C)CCCCCCCCCCCC,-72.6% (inactive)
15,CCCCCCCCCCCCCCCC[N+](C)(C)CCN(Cc1ccc(OC)cc1)c1ncccn1,-53.6% [at 42.5 µM] (inactive)
16,CCCCCOc1ccccc1/C(=C\SC)n1ccnc1,-47.2% [at 42.5 µM] (inactive)
17,NNc1nc(-c2ccc(N)cc2)cs1,-40.8% (inactive)
18,C[n+]1ccn(Cc2ccccc2)c1,-31.8% (inactive)
